Results on 34 compounds are retold here after PubChem BioAssay (NCATS).

Records with an inconclusive call do not appear. The source made the active and inactive calls. Calls follow the shape of the dose curve; as a rule, active = well fitted cell-killing curve with a large enough effect; inconclusive = small, poorly fitted or top-dose-only effect; inactive = flat fitted curve, though single readings scatter.

The experiment can be described thus: Cell Viability - LYMP2-022 (AID 987).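 Also: 0% = DMSO alone and full effect = tetraoctylammonium bromide at 92 µM; nearly all actives have a fitted effect of over 55% in size.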 The settings on record: LYMP2-022 lymphoblastoid cell viability; series mostly up to 92.2 µM; viability change, negative = cytotoxic: at the top concentration. Summed up:
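Acute toxicity in a human lymphoblastoid line is scored as decreased intracellular ATP after 24 hr compound treatment at 37 C. ATP is measured by CellTiter-Glo luminescence; curves are fitted with the Hill equation to give AC50.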
As to `Oc1cccc(Cl)c1Cl`, the “viability change, negative = cytotoxic” value was -11.8% (inactive).
With `Cc1cnc[nH]1`, the “viability change, negative = cytotoxic” value was 0.0551% (inactive).
`CN(C)N=O`: the “viability change, negative = cytotoxic” value is -14.6% (inactive).
The figure for `COc1c(C(C)(C)C)cc([N+](=O)[O-])c(C)c1[N+](=O)[O-]` is -8.54% (inactive); for `C=C(Cl)CCl` it is -17.1% (inactive); for `CC12CC1(C)C(=O)N(c1cc(Cl)cc(Cl)c1)C2=O` (centres undefined) it is -17% (inactive).
The figure for `CC(C)(Cl)[N+](=O)[O-]` is -16.2% (inactive); for `Cl/C=C/Cl` it is -4% (inactive); for `CCCCOCC1CO1` (centres undefined) it is 8.5% (inactive).
For `O=C(O)c1cccc(Cl)c1`, the “viability change, negative = cytotoxic” value was -5.66% (inactive).
As for `C1CC2OC2CC1C1CO1` (centres undefined), the figure is -7.23% (inactive).
The figure for `Brc1cccc(-c2ccccc2)c1` is -3.71% (inactive); for `Oc1c(Cl)cccc1Cl` it is -9.47% (inactive); for `ClCCOCCCl` it is 5.21% (inactive).
As for `CCNCC`, the figure is -11.1% (inactive).
Take `CC(C)C#N`: the “viability change, negative = cytotoxic” value is -0.514% (inactive).
As to `Cl/C=C\Cl`, the “viability change, negative = cytotoxic” value is -19.1% (inactive).
As for `c1ccc2c(c1)CCNC2`, the figure is -14.1% (inactive); as for `CCBr`, -9.27% (inactive); as for `O=[N+]([O-])c1ccc(Cl)c(Cl)c1Cl`, 9.57% (inactive).
As for `N#CCCC#N`, the figure is -2.82% (inactive); as for `Cc1ccccc1[N+](=O)[O-]`, 5.7% (inactive); as for `OCCBr`, -5.03% (inactive).
As for `C=CC(=O)OCCN(C)C`, the figure is -0.361% (inactive); as for `CC(C)(C)C(O)(CCc1ccc(Cl)cc1)Cn1cncn1` (centres undefined), -12.6% (inactive).
As for `N#CCCCCC#N`, the “viability change, negative = cytotoxic” value was 5.2% (inactive).
For `CN=C=O`, the “viability change, negative = cytotoxic” value is -6.28% (inactive).
The figure for `CCCCCC[N+](=O)[O-]` is -16.3% (inactive); for `OCC(Cl)CCl` (centres undefined) it is 3.72% (inactive); for `COc1ccc(C=O)cc1` it is -15.4% (inactive).
With `Nc1ccc(Cl)c(Cl)c1`, the “viability change, negative = cytotoxic” value was -13.7% (inactive).
On to `CC(=O)[O-].CC(=O)[O-].CC(=O)[O-].[Cr+3]`, for which the “viability change, negative = cytotoxic” value is -12.8% (inactive).
As for `CC(=O)CCC(C)=O`, the figure is -9% (inactive); as for `C=CC(=O)OCC(CC)CCCC` (centres undefined), -14.3% (inactive).
